Screens: PubChem, National Center for Advancing Translational Sciences (NCATS)
Sampled rows, rich in hits. Any-hit rate of the full collection: about 21%.
ClpP mod: qHTS Assay for Activators of ClpP. ATP-dependent Clp protease proteolytic subunit (Bacillus subtilis (strain 168)), P80244. 340,000 compounds, 1.9% hits. purified B. subtilis ClpP, FRET peptide cleavage, 20 min. Potency, µM (series often up to 57.5 µM), inactives show top-dose activity change, negative = active. AID 651965, 2013; active = well fitted falling curve with a large enough effect; inconclusive = small, poorly fitted or top-dose-only effect; inactive = no such curve, though single readings can be large or run the other way; note: potency is the fitted concentration of half-maximal effect; the source files actives as falling curves though it sought activators and does not explain the sign; nearly all actives have a fitted effect of over 65% in size
Target sequence (P80244 whole entry, looked up): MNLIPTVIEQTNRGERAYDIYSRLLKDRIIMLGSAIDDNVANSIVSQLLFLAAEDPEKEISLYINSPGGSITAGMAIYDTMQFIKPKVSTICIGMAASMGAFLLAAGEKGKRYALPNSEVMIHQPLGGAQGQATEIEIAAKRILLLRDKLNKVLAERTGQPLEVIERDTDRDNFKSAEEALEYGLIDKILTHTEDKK
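Purified B. subtilis ClpP, 10 microg/mL final in Tris/HCl pH8 with KCl, BSA, glycerol and Tween-20, cleaved an Abz/nitrotyrosine-quenched decapeptide. Fluorescence (ex 320, em 430) was read at 0 and 20 min at room temperature. Delta was normalized to 5.8 microM ADEP and DMSO/no-enzyme controls.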
DRD3 antagonist: blocks the human D3 dopamine receptor | P35462 | D3R cells, DiscoveRx beta-arrestin luminescence, antagonist mode; stronger effect = lower value | max response, negative = inhibition, % | 360,000 compounds, 2.5% hits | AID 652054; in the data active = max response below about -50%; inconclusive = no clear call, values can overlap the other calls; note: % is set by controls: 0 for no effect and ±100 for the full control effect
Target sequence (P35462 whole entry, looked up): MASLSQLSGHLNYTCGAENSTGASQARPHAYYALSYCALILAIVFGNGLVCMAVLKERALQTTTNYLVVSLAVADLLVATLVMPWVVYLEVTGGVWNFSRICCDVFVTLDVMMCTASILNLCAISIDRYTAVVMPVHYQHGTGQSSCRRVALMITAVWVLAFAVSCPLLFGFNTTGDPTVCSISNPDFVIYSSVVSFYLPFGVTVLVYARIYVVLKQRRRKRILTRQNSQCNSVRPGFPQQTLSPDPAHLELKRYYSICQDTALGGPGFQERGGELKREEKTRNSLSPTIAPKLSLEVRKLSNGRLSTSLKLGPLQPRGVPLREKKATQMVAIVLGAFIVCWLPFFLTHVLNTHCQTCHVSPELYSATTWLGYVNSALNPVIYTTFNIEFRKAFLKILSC
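Cells expressing the human receptor were seeded at 1500 cells/well, incubated overnight at 37 degrees C in 5% CO2, then exposed to library compounds with dopamine controls for 90 minutes at 37 degrees C before luminescent detection.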
TDP1 cell noCPT: qHTS for Inhibitors of human tyrosyl-DNA phosphodiesterase 1 (TDP1): qHTS in cells in absence of CPT; Potency, µM (top dose mostly 46.2 µM), for inactives: at the highest dose activity change, negative = growth inhibition, most hits filed as inhibitors; AID 686978, 2013; 420,000 compounds, 15% hits; DT40 Tdp1-/- hTDP1 cells, no CPT, ATP luminescence, 48 h; note: potency is the fitted concentration of half-maximal effect; % is set by controls: 0 for no effect and ±100 for the full control effect; nearly all actives have a fitted effect of over 55% in size
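Luminescent ATP content (CellTiter-Glo) served as the growth readout. Knockout chicken DT40 cells expressing human TDP1 were exposed to compounds without camptothecin for a minimum 48 hr at 37 °C.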
IL-1B inflam inh: inhibitors of inflammasome signaling (IL-1 beta secretion) | activity change, % at 57.5 µM | THP-1 LPS/ATP IL-1B secretion, AlphaLISA, 16 h; stronger effect = lower value | 360,000 compounds, 4.7% hits | AID 743279; in the data active = activity change below about -50%; inconclusive = mostly about -30% to -49%; note: % is set by controls: 0 for no effect and ±100 for the full control effect
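Secreted IL-1B measured by AlphaLISA bead assay after 16 h compound exposure of THP-1 cells; compounds (final up to 57.5 uM) added 1 h before LPS (250 ng/mL) and ATP (1.25 mM) stimulation; lower signal means less secretion.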
DT40 TDP1 CPT: growth inhibition of DT40 Tdp1-/-;hTDP1 cells with camptothecin (screen for TDP1 inhibitors). AID 686979. chicken DT40 Tdp1-/-;hTDP1 cells + 20 nM CPT, ATP luminescence, 48 h. Potency, µM (top dose mostly 46.2 µM), inactives show top-dose activity change, negative = growth inhibition, most hits filed as inhibitors. 420,000 compounds, 12% hits; note: potency is the fitted concentration of half-maximal effect; % is set by controls: 0 for no effect and ±100 for the full control effect; nearly all actives have a fitted effect of over 55% in size
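Chicken DT40 Tdp1-/- cells stably complemented with human TDP1 were seeded at 400 cells/well in medium containing 20 nM camptothecin, exposed to pin-transferred compounds, and grown at 37 °C for at least 48 hr. Viability was read as ATP luminescence.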
D3 ag: agonists of human D3 dopamine receptor; D3R DiscoveRx beta-arrestin cells, luminescence, 90 min; 410,000 compounds, 0.58% hits; P35462; max activation, %; in the data active = max activation above about 30%; note: 0% is about no effect
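Agonist-mode cell screen: cells plated at 1500/well and incubated overnight at 37 °C, then exposed to library compounds for 90 min at 37 °C. Detection reagent was added for 30–60 min at room temperature, and luminescence was read.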
The depositor's hits bear a star; ? = inconclusive; nt = not tested or not shown; ! = repeats disagree; [ ] = dose if it differs, or a comment. Unless noted, calls come from the whole dose curve; as a rule, active = well fitted inhibition curve with a large enough effect; inconclusive = small, poorly fitted or top-dose-only effect; inactive = flat fitted curve, though single readings scatter.

SMILES	ClpP mod	DRD3 antagonist	TDP1 cell noCPT	IL-1B inflam inh	DT40 TDP1 CPT	D3 ag
O=C(COc1ccc([N+](=O)[O-])cc1)Nc1nc(-c2ccccn2)cs1	nt	-4	5.8µM*	67	4.6µM*	9
CC(C)=CCC/C(C)=C/CNC(=O)C[C@H]1C[C@H](C(=O)N(C(C)C)C(C)C)[C@@]2(C)c3[nH]c4cc(-c5ccco5)ccc4c3CCN2C1=O	4%	0	?	-65*	?	11
Cc1ccc(-c2csc3ncnc(N4CCN(S(=O)(=O)c5ccc(C#N)cc5)CC4)c23)cc1	-2%	0	16µM*	7	?	1
O=C(CSc1nc2ccccc2c(=O)n1-c1ccccc1F)Nc1ccc2c(c1)CCC2	-5%	-1	?	7	?	3
c1ccc2c(c1)OCC(c1csc3ncnc(N4CCCC4)c13)O2 (stereo unspecified)	6%	57	10µM*	-7	15µM*	2
O=C(Cc1ccc2ccccc2c1)NO	2%	nt	-9%	nt	4%	nt
CC(=O)C1=C(C)OC(N)=C(C#N)C1c1cc([N+](=O)[O-])ccc1Cl (stereo unspecified)	nt	-22	3.7µM*	-62*	4.1µM*	-6
Cc1onc(-c2ccccc2Cl)c1C(=O)N1CCCCC1C (stereo unspecified)	nt	-6	-24%	-17	?	-10
O=[N+]([O-])c1ccc(/C=C2\C=Cc3ccccc32)cc1	3%	nt	?	nt	8.9µM*	nt
O=C1NC(=S)S/C1=C\c1cc2ccccc2nc1N1CCCCC1	nt	23	21µM*	63	21µM*	9
O=C(CN1CCN(C(=O)c2ccc(-c3nc4ccccc4s3)o2)CC1)Nc1cccc(F)c1	-3%	-17	-15%	7	-1%	-2
Cc1cc(N2CCN(C)CC2)nc2ccc(NC(=S)N3CCN(c4cccc(Cl)c4)CC3)cc12	nt	-10	2.6µM*	19	1.8µM*	-16
CCN(CC)S(=O)(=O)c1cccc(-c2nnc(-c3ccc(C)cc3)o2)c1	?	-11	-21%	-6	?	-13
CC(Oc1cccc(Cl)c1)C(=O)Nc1cc(S(=O)(=O)N2CCOCC2)ccc1N1CCCCC1 (stereo unspecified)	nt	2	21µM*	25	?	11
Cc1cc(N2CCC(C(=O)Nc3ccc(F)cc3)CC2)nc(-c2ccccc2)n1	-3%	-22	18µM*	-53*	-22%	1
CCNc1ncc2nc(-c3ccc(F)cc3)c(=O)n(CCOC)c2n1	nt	nt	-3%	nt	-22%	nt
CC1=CN2C(=N)/C(=C\c3cn(CCCOc4ccccc4)c4ccccc34)C(=O)N=C2S1	0%	0	?	-2	15µM*	-7
COc1ccc(/C=C\c2onc(C)c2S(=O)(=O)N2CCC(C(=O)Nc3ccc(C)cc3C)CC2)cc1	-8%	nt	?	nt	?	4
COC(=O)c1cc(S(=O)(=O)NCc2cccs2)c[nH]1	1%	-4	-29%	-8	10%	4
Cc1ccc(N2CCN(c3cc(C)nc4c(-c5ccc(Cl)cc5)c(C)nn34)CC2C)cc1 (stereo unspecified)	?	nt	0%	nt	11%	4
O=C(c1cc(-c2cccnc2)nc2ccccc12)N1CCCc2ccccc21	nt	-4	?	-11	?	-3
CCOc1ccc(-c2cc3c(=O)n(CC(=O)NCc4ccc(Cl)cc4)ccn3n2)cc1	10%	nt	0%	nt	-14%	-1
COc1cccc(N2CCN(C(=O)Cn3c(=O)oc4ccccc43)CC2)c1	-4%	3	-4%	24	4%	1
CNCCCCc1cnc(C)c2[nH]c3ccccc3c12	nt	nt	-22%[9.04 µM]	nt	7%[9.04 µM]	nt
CCc1cccc(C)c1NC(=O)CCCn1nc(C)c2sc3ccccc3c2c1=O	-10%	nt	-14%	nt	-5%	4
SMILES	ClpP mod	DRD3 antagonist	TDP1 cell noCPT	IL-1B inflam inh	DT40 TDP1 CPT	D3 ag
COc1ccc(C(=O)N(C)c2ccccc2C(=O)NCCc2ccccc2)cc1	1%	0	2.9µM*	31	4.1µM*	0
COc1cc(NS(=O)(=O)c2ccc3oc(=O)c4ncn(C)c4c3c2)cc(OC)c1	1%	nt	-9%	nt	-1%	-21
CCCCCCCN1CCC(=O)N([C@H](CO)c2ccccc2)CC1	-2%	?	-23%	9	-16%	-58
CC(C)(C)N(Cc1ccccc1)C(=O)COC(=O)c1ccccc1SCC(=O)N1CCCC1	nt	32	?	-52*	?	5
CCOC(=O)c1ccn(-c2nc(-c3cccc(OC)c3)cc(C(F)(F)F)n2)n1	4%	nt	21µM*	nt	15µM*	-1
COc1ccc(Cl)cc1Nc1nc(N)c2ccccc2n1	nt	7	?	-89*	?	-9
Cc1cc(NC(=O)C(=O)NCCN2CCN(C(=O)c3cccs3)CC2)ccc1Br	0%	6	?	?	?	1
CCCCCCOc1ccc(N2C(=O)CC(N3CCN(CCN=CC4C(=O)CC(C)(C)CC4=O)CC3)C2=O)cc1 (stereo unspecified)	nt	1	23µM*	21	?	6
O=C(NC1CCCCCC1)C1CCN(C(=O)c2ccc(Br)cc2)CC1	-1%	-1	15µM*	8	21µM*	-8
COc1cccc(OC)c1OCCNCC1CSc2ccccc2O1 (stereo unspecified)	-1%	-95*	10µM*	-4	21µM*	-81
Fc1ccc(NC(=S)Nc2ccc(F)c(Cl)c2)cc1Cl	0%	?	13µM*	-77*	23µM*	0
CCOC(=O)c1sc2ccccc2c1S(=O)(=O)N1CCN(c2cccc(C)c2C)CC1	-1%	nt	?	nt	?	10
Cc1cccc(OCC(=O)Nc2ccc(C(=O)OCc3cc(=O)n4nc(C5CC5)sc4n3)cc2)c1	-5%	nt	-19%	nt	-14%	1
CCS(=O)(=O)N1CCCc2cc(C(=O)Nc3cccc(C(C)=O)c3)ccc21	-3%	nt	26µM*	nt	?	6
CCCOc1ccc(NC(=O)CC2C(=O)N(Cc3ccccc3)C(=S)N2Cc2cccs2)cc1 (stereo unspecified)	0%	-1	21µM*	?	9.2µM*	2
CC(O)(c1ccc(F)c(F)c1)c1nc(/C=C/c2ccc(C(F)(F)F)cc2)cs1 (stereo unspecified)	?	?	?	-20	?	-7
OC(c1ccc(F)c(F)c1)c1ncc(-c2cccc(C(F)(F)F)c2)[nH]1 (stereo unspecified)	2%	0	16µM*	-12	?	-6
Cc1ccc(CCNC(=O)c2ccc3c(c2)N(Cc2ccccc2)C(=O)c2ccccc2S3=O)cc1 (stereo unspecified)	-1%	nt	15µM*	nt	16µM*	-8
CC(C)(C)OC(=O)N1CCC(C(=O)Nc2cccc(C(=O)N3CCCC3)c2)CC1	0%	-13	-11%	4	-15%	10
